Test results: PubChem BioAssay (NCATS)
Inconclusive results are not listed. Unmarked numbers belong to inactive results. Activity calls are given as the source filed them. Calls follow the shape of the dose curve; as a rule, active = well fitted inhibition curve with a large enough effect; inconclusive = small, poorly fitted or top-dose-only effect; inactive = flat fitted curve, though single readings scatter. Where a SMILES comes first, the peptide text is derived from it. The star is where a group is joined. Cbz = O=C(OCc1ccccc1)*; CH2Cl = ClC*

The compounds below were run on HEK293 (assay: Cytotoxic Profiling of Annotated Libraries Using Quantitative High-Throughput Screening (AID 1296008; also: nearly all actives have a fitted effect of over 60% in size)). Conditions: Five cell lines viability, CellTiter-Glo ATP luminescence, 48-72 h; max response: active compounds read low.
Summary of the method: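 Cytotoxicity was measured as CellTiter-Glo ATP luminescence, read after 10 min at room temperature. Compound treatment of the cells lasted 48 or 72 hr at 37 degrees Celsius in a qHTS format.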
% is scaled to controls: 0 for no effect and ±100 for the full control effect; potency is read from the fitted curve at half-maximal effect.

Row | SMILES | Potency | max response [%]
1 | CN(C)C(=O)COC(=O)c1cc(-c2ccc(C3CCNCC3)cc2)c2ccc(-c3ccc(C(F)(F)F)cc3)cc2c1 | 4.61 µM (active) | 
2 | COc1cc(-n2cnc3cc(-c4ccc(Cl)cc4)sc3c2=O)ccc1OCCN1CCCC1 | 10.3 µM (active) | 
3 | CC[C@@H](C)[C@@H]1OC2(C=C[C@H]1C)C[C@@H]1C[C@H](C/C=C(\C)[C@H](O[C@H]3C[C@H](OC)[C@H](O[C@H]4C[C@H](OC)[C@H](NC(C)=O)[C@H](C)O4)[C@H](C)O3)[C@H](C)/C=C/C=C3\CO[C@H]4[C@H](O)C(C)=C[C@@H](C(=O)O1)[C@@]34O)O2 (stereo partly drawn) | 3.21 µM (active) | 
4 | COc1cc2c(cc1OC)CN(C(=O)/C=C/c1c(-c3ccccc3)n(C)c3ncccc13)CC2 | 7.31 µM (active) | 
5 | N#CC(CCCN1CCC(O)(c2ccc(Cl)cc2)CC1)(c1ccccc1)c1ccccc1 |  | -108
6 | C=C1CC2[C@@]3(C)C=CC(=O)C(C)(C)C3=C(O)C(=O)[C@@]2(C)C2(C(=O)OC)C(=O)C(C)OC(=O)[C@@]12C (stereo partly drawn) | 7.96 µM (active) | 
7 | Cn1ncc(Cl)c1-c1cc(C(=O)N[C@H](CN)Cc2cccc(F)c2)sc1Cl | 1.3 µM (active) | 
8 | N#Cc1cnc2c(Cl)cc(NCc3cn(CCN4CCCCCC4)nn3)cc2c1Nc1ccc(F)c(Cl)c1 | 18.4 µM (active) | 
9 | C/C=C(/C)C(=O)O[C@H]1[C@H](OC(=O)/C(C)=C\C)[C@@]23C(CC1(C)C)[C@]1(CCC4[C@@]5(C)CC[C@H](O[C@@H]6O[C@H](C(=O)O)[C@@H](O)[C@H](O[C@@H]7O[C@H](CO)[C@H](O)[C@H](O)[C@H]7O[C@@H]7O[C@@H](C)[C@H](O)[C@@H](O)[C@H]7O[C@@H]7OC[C@@H](O)[C@H](O)[C@H]7O)[C@H]6O[C@@H]6O[C@H](CO)[C@H](O)[C@H](O)[C@H]6O)C(C)(C)C5CC[C@@]4(C)[C@]1(C)C[C@H]2O)O[C@H]3O (stereo partly drawn) | 1.74 µM (active) | 
10 | CC(C)C[C@H](NC(=O)CNC(=O)OCc1ccccc1)C(=O)N[C@@H](Cc1ccccc1)C(=O)CCl (Cbz-Gly-Leu-Phe-CH2Cl) | 9.2 µM (active) | 
11 | C=C1C(=O)OC2/C=C(\C)CC3C=C(CC/C=C(\C)CCC12)C(=O)O3 (stereo not drawn) | 11.4 µM (active) | 
12 | CCN1CCN(Cc2ccc(NC(=O)c3ccc(C)c(Oc4ncnc5[nH]c(C)cc45)c3)cc2C(F)(F)F)CC1 | 13 µM (active) | 
13 | CC(C)CC(=O)c1c(O)cc2c(c1O)C(CC(C)C)C1=C(O2)C(C)(C)C(=O)C(C)(C)C1=O (stereo not drawn) | 5.63 µM (active) | 
14 | Cc1[nH]c(/C=C2\C(=O)Nc3ccc(F)cc32)c(C)c1C(=O)NCCN1CCCC1 | 14.6 µM (active) | 
15 | CC(C)(C)c1ccc(-c2nc3c(N4CCN(Cc5ccc6nccnc6c5)CC4)cccc3[nH]2)cc1 | 4.11 µM (active) | 
16 | CCCCCCCCC(=O)N[C@H](CN1CCCC1)[C@H](O)c1ccc2c(c1)OCCO2 | 7.31 µM (active) | 
17 | Cc1c[nH]c2ncnc(N3CCC(CN)(C(=O)Nc4cccc(OC(=O)N(C)C)c4)CC3)c12 | 3.66 µM (active) | 
18 | N#Cc1ccc2ncnc(NCCc3ccccc3)c2c1 | 18.4 µM (active) | 
19 | CCN1CCN(Cc2ccc(NC(=O)c3ccc(C)c(Oc4ccnc5[nH]ccc45)c3)cc2C(F)(F)F)CC1 | 9.04 µM (active) | 

Row | SMILES | Potency | max response [%]
20 | Cc1ccc(NC(=O)C(C)C)cc1C1CCN(Cc2ccc(Oc3ccc(F)c(F)c3)cc2)CC1 | 13 µM (active) | 
21 | Cc1nc(Nc2cnn(C3CCNCC3)c2)nc2c1N(C)C(=O)c1cc3ccccc3cc1N2C | 25.9 µM (active) | 
22 | FC(F)(F)c1ccc(CNc2ccc(Cc3c[nH]c4ncc(Cl)cc34)cn2)cn1 | 26.3 µM (active) | 
23 | CCC(=C(c1ccc(OCCN2CCCC2)cc1)c1ccc(OCCN2CCCC2)cc1)c1ccccc1 | 8.2 µM (active) | 
24 | Cn1sc(=O)n(Cc2ccccc2)c1=O | 6.51 µM (active) | 
25 | C=C1C(=O)O[C@H]2C[C@@H](C)[C@@H]3CCC(=O)[C@@]3(C)C[C@H]12 | 6.51 µM (active) | 
26 | CCCc1cc(C)[nH]c(=O)c1CNC(=O)c1cc(-c2ccc(N3CCN(C(C)C)CC3)nc2)cc2c1cnn2C(C)C | 11.6 µM (active) | 
27 | Cc1cc(N2CCOCC2)ccc1Nc1nc(NC2CCCCC2)c2[nH]cnc2n1 | 0.326 µM (active) | 
28 | Cc1cc(N2CCN(C(=O)Oc3ccc(-c4ccccc4)cn3)CC2)c2ccccc2n1 | 8.2 µM (active) | 
29 | O=C(NC1(c2ccccc2)CC1)c1c(CN2CCC(N3CCCCC3)CC2)c(-c2cccc(C(F)(F)F)c2)nc2cc(Br)ccc12 | 14.6 µM (active) | 
30 | Cc1cc(-c2nc3cc(F)ccc3s2)ccc1NC(=O)[C@@H](N)CCCCN | 14.6 µM (active) | 
31 | COc1ccc2nc(-c3cc(OC)c(OC)c(OC)c3)cc(C(=O)NCC(=O)Nc3ccc(C(C)=O)cc3)c2c1 | 7.31 µM (active) | 
32 | C=C(C=O)[C@]1(O)C[C@@]2(C)C(=CC1=O)C=C[C@H](OC(=O)/C=C/C=C/[C@H](C)CC)[C@@H]2C | 3.99 µM (active) | 
33 | C=C1CC(=O)C2OC2(C)CC2OC(=O)C(=C)C2C(O)C1OC(=O)/C(C)=C\C (stereo not drawn) | 6.4 µM (active) | 
34 | COC1CCN(c2cccc(-c3cc(NC(C)=O)nc(-n4nc(C)cc4C)n3)n2)CC1 | 9.2 µM (active) | 
35 | Cn1ncc(Cl)c1-c1cc(C(=O)NC(CN)Cc2ccc(F)c(F)c2)oc1Cl (stereo not drawn) | 0.231 µM (active) | 
36 | CCCCCCCCn1cc(CN(CC)CC)c2cc(-c3cnc(N)nc3)ccc21 | 16.4 µM (active) | 
37 | CCC(CC)C(c1ccc(Nc2nc3ccccc3s2)cc1)n1cncn1 (stereo not drawn) | 10.3 µM (active) | 
38 | C=C1C(=O)O[C@@H]2[C@H]1CC[C@H](C)C(CCC(=O)O)C2(C)O (stereo partly drawn) | 23.1 µM (active) | 
